Laboratory results taken from PubChem BioAssay.
Active and inactive are the calls of the source. Unless noted, the rule behind the calls is not given here.

Key:
[1] = compound effects on lung adenocarcinoma cell viability – A549, calcein-AM fluorescence, 48 h, basal, profiling panel (AID 1162); settings: higher = more signal; note: test concentration not given here
[2] = compound effects on differentiated 3T3-L1 adipocyte viability – cell-based, 3T3-L1 adipocytes, calcein-AM fluorescence, 48 h, basal, profiling panel (AID 1163); settings: 3T3-L1 adipocytes viability, higher = more signal; note: test concentration not given here
[3] = compound effects on hepatocellular carcinoma cell viability – HepG2, calcein-AM fluorescence, 48 h, basal, profiling panel (AID 1164); settings: higher = more signal; note: test concentration not given here
[4] = compound effects on multiple myeloma cell viability – MM1S, calcein-AM fluorescence, 48 h, basal, profiling panel (AID 1165); settings: higher = more signal;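 note: viability of MM1S multiple myeloma cells under basal unstimulated conditions; test concentration not given here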
[5] = calcein-AM signal in unstimulated myeloma cells – cell-based, calcein-AM fluorescence, 48 h, PK04 Diversity Set, profiling panel (AID 1166); settings: RPMI8226 myeloma viability, higher = more signal;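 note: cells grown under basal conditions without added stimulus; test concentration not given here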
[6] = JC-1 mitochondrial signal, unstimulated HepG2 cells – cell-based, JC-1 fluorescence, 24 h, 100 nL compound, profiling panel (AID 1167); settings: HepG2 mitochondrial potential, higher = more signal; note: test concentration not given here
[7] = JC-1 mitochondrial signal, unstimulated adipocytes – cell-based, JC-1 fluorescence, 3T3-L1 adipocytes, 24 h, 100 nL compound, profiling panel (AID 1168); settings: JC-1 mitochondrial fluorescence, higher = more signal, called active from +8 up or from −8 down; note: test concentration not given here
[8] = JC-1 mitochondrial signal, unstimulated myeloma cells – cell-based, JC-1 fluorescence, RPMI8226, 24 h, 100 nL compound, profiling panel (AID 1169); settings: JC-1 mitochondrial potential fluorescence, higher = more signal; note: test concentration not given here
[9] = JC-1 mitochondrial signal, unstimulated MM1S myeloma – cell-based, JC-1 fluorescence, 24 h, 100 nL compound, profiling panel (AID 1170); settings: MM1S mitochondrial potential, higher = more signal; note: test concentration not given here
[10] = resazurin metabolic signal in A549 cells – cell-based, resazurin fluorescence, 24 h, PK04 Diversity Set, profiling panel (AID 1171); settings: A549 viability, higher = more signal, called active from +8 up or from −8 down; note: test concentration not given here
[11] = resazurin metabolic signal in HepG2 cells – cell-based, resazurin fluorescence, 24 h, PK04 Diversity Set, profiling panel (AID 1172); settings: HepG2 viability, higher = more signal; note: test concentration not given here
[12] = budding yeast growth changes without added modifier – OD600, strain BY4716, 24 h, basal condition, primary screen (AID 1173); settings: S. cerevisiae BY4716 growth, OD600, 24 h; higher = more signal, called active from +8 up or from −8 down
[13] = viability profiling in MM1S myeloma cells – cell-based, resazurin fluorescence, basal, 24 h, PK04 Diversity Set, profiling panel (AID 1174); settings: higher = more signal, called active from +8 up or from −8 down; note: test concentration not given here
[14] = molecular target: Dihydroorotate dehydrogenase (quinone), mitochondrial (Plasmodium falciparum (isolate 3D7)) (UniProt Q08210); assay: inhibition of P. falciparum DHODH – biochemical, C-terminal His tag, absorbance 600 nm, primary screen (AID 1175); settings: PfDHODH enzyme, DCIP absorbance 600 nm; higher = more signal, called active from +8 up or from −8 down;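 note: recombinant parasite enzyme with a five histidine tag at its C terminus; test concentration not given here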
[15] = inhibition of PAO1 biofilm formation – strain PAO1, LB-PBS medium, absorbance 600 nm, primary screen (AID 1176); note: test concentration not given here; settings: P. aeruginosa PAO1 growth/biofilm, A600, 12 h; higher = more signal
[16] = growth modulation of vineyard yeast isolate – strain RM11-1a, OD600, basal, 24 h, primary screen (AID 1177);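 note: cultures grown under basal conditions with no added stressor; test concentration not given here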; settings: S. cerevisiae RM11-1a growth, OD600, 24 h; higher = more signal, called active from +8 up or from −8 down
[17] = growth of efflux-deficient E. coli DRC39 – strain DRC39, OD650, 24 h, E. coli filamentation inducers, primary screen (AID 1178);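 note: growth measured as culture turbidity by optical density at 650 nm; test concentration not given here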; settings: E. coli DRC39 acrAB, higher = more signal, called active from +8 up or from −8 down
[18] = growth of efflux-deficient E. coli DRC39 – strain DRC39, OD650, 48 h, E. coli filamentation inducers, primary screen (AID 1179);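 note: screen aims at cell division blockers that make cells filament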; settings: E. coli DRC39 delta-acrAB growth, higher = more signal, called active from +8 up or from −8 down
[19] = viability profiling in RPMI8226 myeloma cells – cell-based, resazurin fluorescence, basal, 24 h, PK04 Diversity Set, profiling panel (AID 1180); settings: higher = more signal;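 note: RPMI8826 multiple myeloma cell line at 5000 cells per well; test concentration not given here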
[20] = molecular target: E3 ubiquitin-protein ligase XIAP (Homo sapiens) (UniProt P98170); assay: small molecules binding XIAP protein – biophysical, small-molecule microarray, fluorescence 635 nm, primary screen (AID 1181); settings: higher = more signal;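 note: score merges 667 nm emission and signal to noise over triplicate slides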
Chain of E3 ubiquitin-protein ligase XIAP (Homo sapiens) (P98170 whole entry, looked up): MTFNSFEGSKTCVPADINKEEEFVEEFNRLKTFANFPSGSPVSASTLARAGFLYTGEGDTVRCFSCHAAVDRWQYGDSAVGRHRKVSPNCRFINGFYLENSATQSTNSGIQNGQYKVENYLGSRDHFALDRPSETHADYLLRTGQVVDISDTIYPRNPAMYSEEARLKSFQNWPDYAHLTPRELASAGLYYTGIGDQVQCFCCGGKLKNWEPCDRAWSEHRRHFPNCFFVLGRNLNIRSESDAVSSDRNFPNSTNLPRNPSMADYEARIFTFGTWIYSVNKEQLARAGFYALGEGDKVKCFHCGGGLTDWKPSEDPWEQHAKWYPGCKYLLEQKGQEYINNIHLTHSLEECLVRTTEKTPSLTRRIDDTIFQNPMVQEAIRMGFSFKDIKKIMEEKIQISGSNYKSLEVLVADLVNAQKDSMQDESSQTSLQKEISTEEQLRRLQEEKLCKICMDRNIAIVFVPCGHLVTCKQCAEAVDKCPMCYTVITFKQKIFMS

Chain of Dihydroorotate dehydrogenase (quinone), mitochondrial (Plasmodium falciparum (isolate 3D7)) (Q08210 whole entry, looked up): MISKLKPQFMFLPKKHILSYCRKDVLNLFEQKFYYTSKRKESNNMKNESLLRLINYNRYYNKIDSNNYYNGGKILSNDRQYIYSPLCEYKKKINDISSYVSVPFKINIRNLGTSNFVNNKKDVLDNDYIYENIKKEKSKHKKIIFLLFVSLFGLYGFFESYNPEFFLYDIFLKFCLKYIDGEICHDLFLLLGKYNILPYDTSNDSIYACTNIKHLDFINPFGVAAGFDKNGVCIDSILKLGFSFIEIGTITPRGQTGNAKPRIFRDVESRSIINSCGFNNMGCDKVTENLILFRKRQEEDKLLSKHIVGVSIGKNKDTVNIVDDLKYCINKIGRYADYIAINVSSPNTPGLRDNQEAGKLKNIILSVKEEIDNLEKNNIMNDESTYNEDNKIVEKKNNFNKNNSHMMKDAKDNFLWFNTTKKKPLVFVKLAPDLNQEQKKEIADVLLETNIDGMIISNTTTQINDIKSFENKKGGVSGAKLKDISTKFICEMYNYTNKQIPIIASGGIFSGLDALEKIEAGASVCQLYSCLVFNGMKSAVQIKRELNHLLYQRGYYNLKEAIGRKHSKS

CCCCCCCCCCC(O)C1C=CC2C(=O)N(C)C(=O)C2N1Nc1ccccc1 (stereo not given)
z-score [1]: -2.46
z-score [2]: -1.27
z-score [3]: -1.38
z-score [4]: -3.85
z-score [5]: -4.07
z-score [6]: -1.18
z-score [7]: -0.92 (inactive)
z-score [8]: -0.744
z-score [9]: 0.0317
z-score [10]: -0.545 (inactive)
z-score [11]: -1.83
z-score [12]: 0.27 (inactive)
z-score [13]: -1.49 (inactive)
composite z-score [14]: -0.205 (inactive)
z-score [15]: 1.58 (inactive)
z-score [16]: 1.35 (inactive)
z-score [17]: -0.483 (inactive)
z-score [18]: -0.54 (inactive)
z-score [19]: -1.33
composite z-score [20]: 0.192

CN1C(=O)C2C=CC(C(O)c3ccc([N+](=O)[O-])cc3)N(Nc3ccccc3)C2C1=O (stereo not given)
z-score [1]: -1.06
z-score [2]: -1.33
z-score [3]: -0.581
z-score [4]: 0.13
z-score [5]: -0.772
z-score [6]: -1.05
z-score [7]: -1.92 (inactive)
z-score [8]: -0.199
z-score [9]: -0.522
z-score [10]: -1.36 (inactive)
z-score [11]: -1.83
z-score [12]: -1.21 (inactive)
z-score [13]: -1.03 (inactive)
composite z-score [14]: 0.003 (inactive)
z-score [15]: 1.1 (inactive)
z-score [16]: 0.114 (inactive)
z-score [17]: -0.987 (inactive)
z-score [18]: -1.16 (inactive)
z-score [19]: -1.44
composite z-score [20]: -0.0476

O=C(CS)NCCCCCCNC(=O)[C@H]1C[C@H]2C(=O)NCC(=O)N2[C@H]1c1cccc(OCCO)c1
z-score [1]: -0.109
z-score [2]: 1.18
z-score [3]: -0.232
z-score [4]: -0.436
z-score [5]: -1.09
z-score [6]: -0.407
z-score [7]: 0.225 (inactive)
z-score [8]: 0.211
z-score [9]: -0.497
z-score [10]: -0.15 (inactive)
z-score [11]: -0.39
z-score [12]: -0.462 (inactive)
z-score [13]: -0.0674 (inactive)
composite z-score [14]: -0.59 (inactive)
z-score [15]: 0.339 (inactive)
z-score [16]: 0.0796 (inactive)
z-score [17]: 0.469 (inactive)
z-score [18]: -0.814 (inactive)
z-score [19]: -0.348
composite z-score [20]: 0.0269

CN1C(=O)C2C=CC(C(O)c3cccs3)N(N(c3ccccc3)c3ccccc3)C2C1=O (stereo not given)
z-score [1]: -0.404
z-score [2]: -1.97
z-score [3]: 0.44
z-score [4]: 0.442
z-score [5]: 0.398
z-score [6]: 0.27
z-score [7]: -1.02 (inactive)
z-score [8]: -0.24
z-score [9]: -0.694
z-score [10]: -0.659 (inactive)
z-score [11]: -0.428
z-score [12]: 0.754 (inactive)
z-score [13]: -1.13 (inactive)
composite z-score [14]: 0.656 (inactive)
z-score [15]: 0.419 (inactive)
z-score [16]: 0.567 (inactive)
z-score [17]: -0.483 (inactive)
z-score [18]: 0.0156 (inactive)
z-score [19]: -0.985
composite z-score [20]: 0.462

Cc1ccc(S(=O)(=O)N2[C@@H](c3ccccc3)C(C(=O)O)=CC[C@H]2c2ccc(F)cc2)cc1
z-score [1]: -0.996
z-score [2]: 0.31
z-score [3]: -0.73
z-score [4]: 0.102
z-score [5]: -0.296
z-score [6]: -0.699
z-score [7]: 0.2 (inactive)
z-score [8]: 0.597
z-score [9]: -1.09
z-score [10]: 0.649 (inactive)
z-score [11]: 0.0445
z-score [12]: -0.93 (inactive)
z-score [13]: -0.3 (inactive)
composite z-score [14]: -0.667 (inactive)
z-score [15]: 0.244 (inactive)
z-score [16]: -0.069 (inactive)
z-score [17]: -0.0944 (inactive)
z-score [18]: 0.0973 (inactive)
z-score [19]: -0.858
composite z-score [20]: 0.142

C=C(COC)C(=O)CC[C@H](OC(C)=O)c1ccccc1OCCO
z-score [1]: 0.0878
z-score [2]: 2.22
z-score [3]: -0.699
z-score [4]: -3.39
z-score [5]: -1.97
z-score [6]: 1.61
z-score [7]: 0.862 (inactive)
z-score [8]: -0.699
z-score [9]: -1.18
z-score [10]: -0.164 (inactive)
z-score [11]: -0.812
z-score [12]: -0.86 (inactive)
z-score [13]: -2.03 (inactive)
composite z-score [14]: -1.56 (inactive)
z-score [15]: -0.435 (inactive)
z-score [16]: -0.0727 (inactive)
z-score [17]: 0.732 (inactive)
z-score [18]: 0.373 (inactive)
z-score [19]: -2.37
composite z-score [20]: 0.0153

COC(=O)[C@@]1(Cc2ccccc2)[C@H]2c3cc(C(=O)N(C)C)n(CCF)c3C[C@H]2CN1C(=O)c1ccccc1
z-score [1]: -1.23
z-score [2]: -0.386
z-score [3]: -0.561
z-score [4]: 0.258
z-score [5]: -0.57
z-score [6]: 0.376
z-score [7]: -0.874 (inactive)
z-score [8]: 0.328
z-score [9]: -0.294
z-score [10]: -0.818 (inactive)
z-score [11]: -0.537
z-score [12]: 1.34 (inactive)
z-score [13]: -0.878 (inactive)
composite z-score [14]: 0.288 (inactive)
z-score [15]: 0.715 (inactive)
z-score [16]: 0.155 (inactive)
z-score [17]: -0.407 (inactive)
z-score [18]: 0.0857 (inactive)
z-score [19]: -0.329
composite z-score [20]: 0.0635

COc1ccc([Si](C)(C)[C@H]2[C@H](CC(=O)N(CCO)Cc3ccccc3)O[C@@]3(C(=O)N(Cc4ccc(N5C(=O)c6cccc7cccc5c67)cc4)c4ccccc43)[C@@H]2C)cc1
z-score [1]: -1.12
z-score [2]: 1.59
z-score [3]: -0.899
z-score [4]: -0.998
z-score [5]: -3.8
z-score [6]: 0.488
z-score [7]: -0.381 (inactive)
z-score [8]: -1.05
z-score [9]: -0.091
z-score [10]: -2.22 (inactive)
z-score [11]: -1.14
z-score [12]: 1.21 (inactive)
z-score [13]: -2.21 (inactive)
composite z-score [14]: -1.51 (inactive)
z-score [15]: 0.319 (inactive)
z-score [16]: 2.45 (inactive)
z-score [17]: -0.838 (inactive)
z-score [18]: -1.02 (inactive)
z-score [19]: -2.14
composite z-score [20]: 0.177

COCCOC(=O)N1C(=O)[C@@]2(c3ccccc31)[C@H](C(=O)Nc1nc3ccccc3s1)[C@H]1C(=O)O[C@H](c3ccccc3)[C@H](c3ccccc3)N1[C@@H]2c1ccccc1OCCO
z-score [1]: -0.905
z-score [2]: 0.679
z-score [3]: -0.899
z-score [4]: -0.975
z-score [5]: -1.48
z-score [6]: -2.27
z-score [7]: 2.21 (inactive)
z-score [8]: -0.796
z-score [9]: -0.61
z-score [10]: 0.101 (inactive)
z-score [11]: -0.49
z-score [12]: 2.38 (inactive)
z-score [13]: -0.304 (inactive)
composite z-score [14]: 1.38 (inactive)
z-score [15]: 2.9 (inactive)
z-score [16]: 2.25 (inactive)
z-score [17]: 0.0795 (inactive)
z-score [18]: -0.315 (inactive)
z-score [19]: -0.236
composite z-score [20]: 0.0245
